For 14 compounds, growth results are on record in PubChem BioAssay (NCI).

Each structure is given as a SMILES string. Compounds without any hit were thinned out: in the full panel of roughly 83,000, 20% have a hit.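 Cells were grown in 96-well plates and exposed to the test compound at a single concentration for 48 hours; results are reported as percent growth, with values below 10 considered active.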 A number with no mark means an inactive call. Calls of active or inactive are those of the source.

What all share (test): NCI-60 one-dose screen, 48 h (100 = growth as untreated, 0 = no growth, -100 = all killed)
What all share (conditions): 10 µM unless noted

The subject of assay [1] is T-47D breast.
The subject of assay [2] is BT-549 breast.
The test system of assay [3] is MDA-MB-435 melanoma.
Assay [4] has as its system SW-620 colon.
The test system of assay [5] is MCF7 breast.
For assay [6], the system named is HCT-116 colon.
Assay [7] has as its system HCC-2998 colon.
The subject of assay [8] is KM12 colon.

Regarding `CCCNCCC(C)=O`, the growth in assay [1] is 98.7%; in assay [2], 106%; in assay [3], 94.7%; in assay [4], 97.6%; in assay [5], 106%; in assay [6], 109%. Moreover, the growth in assay [7] was 99.6%; in assay [8] it was 112%.
Consider `CNCCCn1c2c(c3ccc(Cl)cc3c1=O)C(=O)c1cc(OC)cnc1-2`, for which the growth in assay [1] was 40%; in assay [2], 45.9%; in assay [3], 55.8%; in assay [4] it was -63.6% (active); in assay [5], -45.4% (active); in assay [6], -81.4% (active). The growth in assay [7] is 71.3%; in assay [8], 40.7%.
In the case of `CCN(CC)CCNC(=O)C(F)(F)C(F)(F)C(F)(F)F`, the growth is 110% in assay [1]; 98.7% in assay [2]; 109% in assay [3]; 104% in assay [4]; 108% in assay [5]; 96.2% in assay [6]. Besides, the growth is 105% in assay [7] and 101% in assay [8].
Take `O=C(c1ccccc1)c1cccc(C(Br)Br)c1`: the growth was 88.4% in assay [1]; 99.4% in assay [2]; 30.9% in assay [3]; 66.3% in assay [4]; 65.6% in assay [5]; 65.9% in assay [6]. In addition, the growth was 94% in assay [7] and 75.2% in assay [8].
In the case of `CCN(CC)CCCC(C)Nc1c(-c2ccccc2)cnc2cc(Cl)ccc12` (configuration not stated), the growth was -44.9% (active) in assay [1]; 87.4% in assay [2]; 38.2% in assay [3]; 70.3% in assay [4]; 59.1% in assay [5]; 36.2% in assay [6]. In addition, the growth in assay [7] is 73.4%; in assay [8], 65.3%.
Regarding `O=C(O)c1cc2cc(OCc3ccccc3)ccc2[nH]1`, the growth is 101% in assay [1]; 84.9% in assay [2]; 111% in assay [3]; 102% in assay [4]; 62.4% in assay [5]; 100% in assay [6]. In addition, the growth in assay [7] was 104%; in assay [8], 96.8%.
With `OCCN(CCO)c1ccc2ccccc2c1`, the growth in assay [1] was 96.6%; in assay [2] it was 101%; in assay [3] it was 104%; in assay [4] it was 105%; in assay [5] it was 93.3%; in assay [6] it was 89.3%. Also, the growth in assay [7] is 108%; in assay [8], 99.9%.
In the case of `CN(C)N1C(=O)c2c(Cl)c(Cl)c(Cl)c(Cl)c2C1=O`, the growth in assay [1] is 93%; in assay [2], 129%; in assay [3], 114%; in assay [4] it was 108%; in assay [5] it was 95.7%; in assay [6], 101%. In addition, the growth in assay [7] was 102%; in assay [8], 113%.
On to `CCCCCCCCCCCC1=NC(C)(C)CN1CC(C)O` (configuration not stated), for which the growth was 58.9% in assay [1]; 67.8% in assay [2]; -7.43% (active) in assay [3]; 52% in assay [4]; 25.8% in assay [5]; 22.8% in assay [6]. The growth was -60.8% (active) in assay [7] and 34% in assay [8].
In the case of `COc1cc2c(=O)n(CCCN(C)C)c3c4cc[nH]c4ncc3c2cc1OC`, the growth in assay [1] was 63.9%; in assay [2], 72.5%; in assay [3], 51%; in assay [4], 24.9%; in assay [5], 15.5%; in assay [6], 16.8%. For the same compound, the growth was 55.7% in assay [7] and 19.2% in assay [8].
As to `COc1cc(/C=N/NC(=O)Cn2c(-c3ccc(C)o3)nc3ccccc32)ccc1OCc1ccccc1`, the growth was 69.2% in assay [1]; 92% in assay [2]; 96.9% in assay [3]; 89.9% in assay [4]; 76.2% in assay [5]; 71.9% in assay [6]. Moreover, the growth in assay [7] was 103%; in assay [8], 85.1%.
As to `COc1cc2ncnc(Nc3ccc(S(=O)(=O)Nc4cc(C)on4)cc3)c2cc1OCCCN1CCN(c2ccc([N+](=O)[O-])cc2)CC1`, the growth is 102% in assay [1]; 109% in assay [2]; 103% in assay [3]; 105% in assay [4]; 106% in assay [5]; 109% in assay [6]. Moreover, the figures for the growth in assay [7] and in assay [8] were 111% and 106%, respectively.
As to `O=C(Nc1cccc(N=Cc2c(O)ccc3ccccc23)c1)c1ccccc1`, the growth in assay [1] was 85.2%; in assay [2] it was 85.3%; in assay [3] it was 101%; in assay [4], 98.6%; in assay [5], 86.3%; in assay [6], 93.9%. Further, the growth in assay [7] is 102%; in assay [8] it was 95.6%.
For `CC(=O)Oc1c(Cl)c(Cl)c(Cl)c(Cl)c1Cl`, the growth in assay [1] is 89.2%; in assay [2], 95.4%; in assay [3], 102%; in assay [4], 102%; in assay [5], 93.8%; in assay [6], 99.4%. Moreover, the values for the growth in assay [7] and in assay [8] were 94.9% and 103%, respectively.
